Hit rate of the full screen: of about 220,000 compounds, about 570 (0.26%) were called active. Many of the other results were omitted from the sample, so actives are more common in it than they were. Values without a mark were called inactive. Rule as the data show it: active = inhibition above about 29%; inactive = the rest.

Sequence of Sphingosine 1-phosphate receptor 4 (Homo sapiens) (O95977 whole entry, looked up): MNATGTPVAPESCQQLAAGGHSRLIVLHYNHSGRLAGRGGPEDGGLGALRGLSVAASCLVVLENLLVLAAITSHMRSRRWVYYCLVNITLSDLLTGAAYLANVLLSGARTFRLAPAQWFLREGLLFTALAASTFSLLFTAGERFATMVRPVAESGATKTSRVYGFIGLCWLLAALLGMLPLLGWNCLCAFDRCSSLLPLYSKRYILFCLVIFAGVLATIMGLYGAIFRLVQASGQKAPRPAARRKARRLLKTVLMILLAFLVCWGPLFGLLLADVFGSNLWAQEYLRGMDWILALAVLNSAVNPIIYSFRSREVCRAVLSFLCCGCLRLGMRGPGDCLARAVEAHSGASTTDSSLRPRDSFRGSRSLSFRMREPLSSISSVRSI

The experiment has as its target Sphingosine 1-phosphate receptor 4 (Homo sapiens) (UniProt O95977). The experiment is described as follows: S1P4 receptor antagonists, primary screen, cell-based (AID 1510).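 Also: 0% = wells stimulated with agonist and 100% = vehicle wells without agonist.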 The conditions noted are these: S1P4-expressing cells, antagonist mode, reporter read-out; at 4.98 µM; active compounds read high.
As a reminder, the inhibition is the drop in the measured response relative to a control, in per cent. On to `CN(C)CC1Oc2ccccc2OC1(O)c1ccccc1` (stereo not given), for which the inhibition was 66% (active). Next, `O=C(COC(=O)Cc1ccccc1)Nc1ccc(F)cc1`: -14%; `CN1CCN(Cc2ccc(OC(F)(F)F)cc2)CC1`: -5.02%; `COP(=O)(NS(=O)(=O)c1ccccc1)OC`: -0.89%. Next, `Cc1ccc(-c2nn(CCC#N)cc2C(=O)O)cc1C`: -15.8%.

Source of the values: PubChem BioAssay AID1510 (The Scripps Research Institute Molecular Screening Center, 2009).
